Activity calls are given as the source filed them. How the source made its calls: active means hit-call score of the fitted dose curve at least 0.9, where 1 is the maximum; inactive means score below 0.9.
Tests used:
Details in all cases: mRNA level, 48 h; actives raise or lower the signal
[1] = read-out: Lipoprotein lipase (LPL), LPL (gene 4023); experiment: LTEA_HepaRG_LPL: Life Technologies and Expression Analysis (LTEA) Assay for Lipoprotein lipase (LPL) using HepaRG (AID 2283515)
In short: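 Read-out is LPL transcript level by qRT-PCR, normalized to three housekeeping genes and fitted bidirectionally against the DMSO control. Human HepaRG cells received chemicals for 48 h at up to 100 uM.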

[2] = read-out: MicroRNA 122 (MIR122), gene 406906; experiment: LTEA_HepaRG_MIR122: Life Technologies and Expression Analysis (LTEA) Assay for MicroRNA 122 (MIR122) using HepaRG (AID 2283516); further: the transcript read is the microRNA miR-122
In short: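 HepaRG, 48 h exposure, 8-pt half-log from 100 uM, 0.5% DMSO; TaqMan qRT-PCR; bidirectional fit vs DMSO.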

[3] = read-out: matrix metalloproteinase-10 (MMP10), MMP10 (gene 4319); experiment: LTEA_HepaRG_MMP10: Life Technologies and Expression Analysis (LTEA) Assay for matrix metalloproteinase-10 (MMP10) using HepaRG (AID 2283517)
In short: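 Gain or loss of MMP10 mRNA is fitted relative to the 0.5% DMSO vehicle. The human hepatic line HepaRG receives a 48-hour serum-free exposure, in duplicate, with a maximum concentration of 100 uM.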

MYC, MYC (gene 4609) = experiment: LTEA_HepaRG_MYC: Life Technologies and Expression Analysis (LTEA) Assay for MYC using HepaRG (AID 2283518)
In short: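 MYC transcript changes, up or down relative to 0.5% DMSO, from TaqMan qRT-PCR normalized to three housekeeping genes. Human HepaRG cultures received chemicals for 48 h at eight half-log concentrations up to 100 uM, in duplicate.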

[4] = read-out: matrix metalloproteinase-3 (MMP3), MMP3 (gene 4314); experiment: LTEA_HepaRG_MMP3: Life Technologies and Expression Analysis (LTEA) Assay for matrix metalloproteinase-3 (MMP3) using HepaRG (AID 2283519)
In short: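 HepaRG, human; 48 h dosing, 8 conc. (max 100 uM, half-log), duplicate, 0.5% DMSO. Readout: MMP3 transcript by Fluidigm TaqMan qRT-PCR, ACTB/GAPDH/POLR2A-normalised. Gain or loss fitted vs DMSO.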

[5] = read-out: Paternally Expressed 10 (PEG10), PEG10 (gene 23089); experiment: LTEA_HepaRG_PEG10: Life Technologies and Expression Analysis (LTEA) Assay for Paternally Expressed 10 (PEG10) using HepaRG (AID 2283520);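 on AC50: PEG10 transcript by qRT-PCR normalised to ACTB GAPDH and POLR2A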
In short: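 Chemicals tested on HepaRG cells for 48 h, highest concentration 100 uM. PEG10 expression assessed by qRT-PCR relative to DMSO control.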

[6] = read-out: Nuclear factor NF-kappa-B p105 subunit (Homo sapiens) (UniProt P19838); experiment: LTEA_HepaRG_NFKB1: Life Technologies and Expression Analysis (LTEA) Assay for Nuclear Factor Kappa B Subunit 1 (NFKB1) using HepaRG (AID 2283521)
In short: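 Differentiated human HepaRG cells in serum-free induction medium with 0.5% DMSO were exposed for 48 h to eight half-log concentrations, top 100 uM, in duplicate. NFKB1 mRNA measured by Fluidigm TaqMan qRT-PCR, normalised to ACTB, GAPDH and POLR2A; bidirectional fit versus DMSO.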

[7] = read-out: Protein phosphatase 2A (PPP2R4), PTPA (gene 5524); experiment: LTEA_HepaRG_PPP2R4: Life Technologies and Expression Analysis (LTEA) Assay for Protein phosphatase 2A (PPP2R4) using HepaRG (AID 2283522)
In short: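 Gene-expression endpoint in HepaRG hepatic cells: 48 h treatment across eight half-log concentrations up to 100 uM in 0.5% DMSO. PPP2R4 mRNA by qRT-PCR, normalized to three endogenous control genes.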

[8] = read-out: Phosphatase and tensin (PTEN), PTEN (gene 5728); experiment: LTEA_HepaRG_PTEN: Life Technologies and Expression Analysis (LTEA) Assay for Phosphatase and tensin (PTEN) using HepaRG (AID 2283523)
In short: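 Read-out is PTEN transcript level by multiplexed TaqMan qRT-PCR after 48 h chemical treatment of human HepaRG cultures in serum-free induction medium. Concentrations spanned 100 uM downward in half-log steps, 0.5% DMSO throughout; activity fitted in both directions against vehicle.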

[9] = read-out: solute carrier (SLC22A1), SLC22A1 (gene 6580); experiment: LTEA_HepaRG_SLC22A1: Life Technologies and Expression Analysis (LTEA) Assay for solute carrier (SLC22A1) using HepaRG (AID 2283524)
In short: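 HepaRG (human liver line), 48 h dosing in serum-free induction medium; 8 conc., half-log down from 100 uM, 0.5% DMSO vehicle, duplicates. Endpoint: SLC22A1 mRNA, qRT-PCR, housekeeping-normalized; gain/loss fit vs DMSO.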

[10] = read-out: Pyruvate Dehydrogenase Kinase 4 (PDK4), PDK4 (gene 5166); experiment: LTEA_HepaRG_PDK4: Life Technologies and Expression Analysis (LTEA) Assay for Pyruvate Dehydrogenase Kinase 4 (PDK4) using HepaRG (AID 2283525)
In short: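 In this multiplexed human HepaRG expression assay, cells are treated 48 h with test chemicals across an eight-point range starting at 100 uM. PDK4 mRNA changes, normalized to ACTB/GAPDH/POLR2A, are fitted in both directions relative to vehicle.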

[11] = read-out: NAD(P)H dehydrogenase [quinone] 1 (NQO1), NQO1 (gene 1728); experiment: LTEA_HepaRG_NQO1: Life Technologies and Expression Analysis (LTEA) Assay for NAD(P)H dehydrogenase [quinone] 1 (NQO1) using HepaRG (AID 2283526)
In short: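 Human HepaRG hepatic cells received chemicals for 48 h in serum-free induction medium with 0.5% DMSO, up to 100 uM. Expression was assessed by TaqMan qRT-PCR against housekeeping controls and fitted bidirectionally against DMSO.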

[12] = read-out: Nuclear factor erythroid 2-related factor 2 (Homo sapiens) (UniProt Q16236); experiment: LTEA_HepaRG_NFE2L2: Life Technologies and Expression Analysis (LTEA) Assay for Nuclear factor erythroid 2-related factor 2 (NFE2L2) Transcription Factor using HepaRG (AID 2283527);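 further: TaqMan qRT-PCR transcript level normalised to ACTB GAPDH and POLR2A housekeeping genes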
In short: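 Transcript level of NFE2L2 is the read-out, measured by microfluidic TaqMan qRT-PCR and normalized to three housekeeping genes. Human HepaRG cultures received test chemical for 48 h at up to 100 uM in half-log steps. Gain or loss of signal is fitted relative to 0.5% DMSO.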

[13] = read-out: succinate dehydrogenase complex iron sulfur subunit B (SDHB), SDHB (gene 6390); experiment: LTEA_HepaRG_SDHB: Life Technologies and Expression Analysis (LTEA) Assay for succinate dehydrogenase complex iron sulfur subunit B (SDHB) using HepaRG (AID 2283528)
In short: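 HepaRG cells (~100,000/well, plated 48 h) exposed in duplicate for 48 h in serum-free induction medium to 8-point half-log series from 100 uM in 0.5% DMSO; mRNA by qRT-PCR normalised to ACTB, GAPDH, POLR2A; bidirectional fit versus DMSO.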

[14] = read-out: Signal transducer and activator of transcription 3 (Homo sapiens) (UniProt P40763); experiment: LTEA_HepaRG_STAT3: Life Technologies and Expression Analysis (LTEA) Assay for Signal transducer and activator of transcription (STAT3) using HepaRG (AID 2283529)
In short: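 Read-out is STAT3 mRNA level by qRT-PCR, normalized to three housekeeping genes, in human HepaRG liver cells treated for 48 h. Concentrations ran from 100 uM downward in half-log steps; curves were fitted for gain or loss relative to 0.5% DMSO.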

[15] = read-out: solute carrier (SLCO1B1), SLCO1B1 (gene 10599); experiment: LTEA_HepaRG_SLCO1B1: Life Technologies and Expression Analysis (LTEA) Assay for solute carrier (SLCO1B1) using HepaRG (AID 2283530)
In short: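 SLCO1B1 transcript levels were quantified by TaqMan qRT-PCR using three housekeeping genes for normalization. This followed 48 h chemical exposure (100 uM top, half-log, 8 points, 0.5% DMSO) of HepaRG liver cells, with gain or loss fitted relative to DMSO.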

[16] = read-out: sulfotransferase 2A1 (SULT2A1), SULT2A1 (gene 6822); experiment: LTEA_HepaRG_SULT2A1: Life Technologies and Expression Analysis (LTEA) Assay for sulfotransferase 2A1 (SULT2A1) using HepaRG (AID 2283531)
In short: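 Expression change of SULT2A1, by qRT-PCR with three housekeeping-gene normalization, was scored bidirectionally versus DMSO. Cells: differentiated HepaRG, dosed in duplicate for 48 h across 8 points, highest 100 µM, half-log dilution, 0.5% DMSO.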

[17] = read-out: Transforming Growth Factor (TGFA), TGFA (gene 7039); experiment: LTEA_HepaRG_TGFA: Life Technologies and Expression Analysis (LTEA) Assay for Transforming Growth Factor (TGFA) using HepaRG (AID 2283532)
In short: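 HepaRG (human liver line), 48 h exposure, 8 conc. half-log down from 100 uM, 0.5% DMSO vehicle, duplicates; serum-free induction medium. TGFA mRNA by TaqMan qRT-PCR, ACTB/GAPDH/POLR2A normalization; gain/loss fit vs DMSO.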

[18] = read-out: Transforming Growth Factor (TGFB1), TGFB1 (gene 7040); experiment: LTEA_HepaRG_TGFB1: Life Technologies and Expression Analysis (LTEA) Assay for Transforming Growth Factor (TGFB1) Transporter using HepaRG (AID 2283533)
In short: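 TGFB1 transcript measured by qRT-PCR with normalisation to three housekeeping genes (ACTB, GAPDH, POLR2A); human HepaRG line treated in duplicate for 48 hr with an 8-point series topping at 100 uM, 0.5% DMSO vehicle, bidirectionally fitted.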

TIMP1, TIMP1 (gene 7076) = experiment: LTEA_HepaRG_TIMP1: Life Technologies and Expression Analysis (LTEA) Assay for TIMP1 using HepaRG (AID 2283534)
In short: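 Bidirectional change in TIMP1 transcript versus 0.5% DMSO, measured by TaqMan qRT-PCR with three housekeeping genes for normalization. HepaRG human liver cells dosed 48 h in duplicate, top concentration 100 uM with half-log dilutions.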

Measured: AC50

Signal transducer and activator of transcription 3 (Homo sapiens), sequence (P40763 whole entry, looked up): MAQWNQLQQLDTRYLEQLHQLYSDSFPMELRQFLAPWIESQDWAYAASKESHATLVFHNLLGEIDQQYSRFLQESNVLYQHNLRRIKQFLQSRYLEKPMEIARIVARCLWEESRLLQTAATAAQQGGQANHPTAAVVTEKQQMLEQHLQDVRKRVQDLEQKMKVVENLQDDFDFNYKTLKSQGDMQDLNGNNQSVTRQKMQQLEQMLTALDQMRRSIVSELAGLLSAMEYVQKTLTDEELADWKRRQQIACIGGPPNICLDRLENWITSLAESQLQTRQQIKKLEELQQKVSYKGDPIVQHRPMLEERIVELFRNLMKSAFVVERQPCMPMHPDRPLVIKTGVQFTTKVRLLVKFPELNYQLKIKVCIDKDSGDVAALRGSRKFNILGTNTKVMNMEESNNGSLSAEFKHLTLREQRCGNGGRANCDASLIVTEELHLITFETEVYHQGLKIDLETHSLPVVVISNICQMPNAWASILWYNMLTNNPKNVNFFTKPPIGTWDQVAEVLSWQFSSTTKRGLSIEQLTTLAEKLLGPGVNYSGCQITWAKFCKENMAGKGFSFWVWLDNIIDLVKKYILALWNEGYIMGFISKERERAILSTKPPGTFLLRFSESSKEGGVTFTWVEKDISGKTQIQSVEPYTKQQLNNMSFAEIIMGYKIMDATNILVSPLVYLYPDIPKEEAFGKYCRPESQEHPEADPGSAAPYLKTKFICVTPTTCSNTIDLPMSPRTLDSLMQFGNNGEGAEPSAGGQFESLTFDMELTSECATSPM
Nuclear factor NF-kappa-B p105 subunit (Homo sapiens), sequence (P19838 whole entry, looked up): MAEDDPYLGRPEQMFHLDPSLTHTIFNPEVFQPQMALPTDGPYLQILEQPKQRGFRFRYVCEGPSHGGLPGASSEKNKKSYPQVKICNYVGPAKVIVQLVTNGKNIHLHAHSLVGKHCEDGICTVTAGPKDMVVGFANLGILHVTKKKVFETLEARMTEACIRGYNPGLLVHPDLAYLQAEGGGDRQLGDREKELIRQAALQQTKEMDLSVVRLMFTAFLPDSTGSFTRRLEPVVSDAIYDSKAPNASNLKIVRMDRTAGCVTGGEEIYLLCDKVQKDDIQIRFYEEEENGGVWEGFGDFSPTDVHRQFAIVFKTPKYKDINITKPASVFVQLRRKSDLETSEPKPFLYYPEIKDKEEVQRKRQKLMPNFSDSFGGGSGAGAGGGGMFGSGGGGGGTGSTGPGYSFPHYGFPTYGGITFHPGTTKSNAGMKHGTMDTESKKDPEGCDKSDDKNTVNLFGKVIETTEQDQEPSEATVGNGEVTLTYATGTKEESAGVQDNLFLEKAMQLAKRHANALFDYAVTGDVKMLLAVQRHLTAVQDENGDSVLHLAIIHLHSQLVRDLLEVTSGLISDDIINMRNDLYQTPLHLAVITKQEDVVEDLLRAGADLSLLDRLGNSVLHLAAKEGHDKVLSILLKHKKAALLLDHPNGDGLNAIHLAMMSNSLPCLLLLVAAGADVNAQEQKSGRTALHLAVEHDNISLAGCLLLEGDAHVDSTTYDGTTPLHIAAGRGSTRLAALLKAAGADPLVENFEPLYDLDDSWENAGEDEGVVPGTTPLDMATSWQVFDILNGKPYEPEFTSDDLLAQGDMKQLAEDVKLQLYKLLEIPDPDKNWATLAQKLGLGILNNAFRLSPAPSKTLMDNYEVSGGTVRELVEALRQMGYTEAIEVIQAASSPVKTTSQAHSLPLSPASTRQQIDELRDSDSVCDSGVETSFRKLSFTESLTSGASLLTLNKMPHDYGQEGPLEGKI
Nuclear factor erythroid 2-related factor 2 (Homo sapiens), sequence (Q16236 whole entry, looked up): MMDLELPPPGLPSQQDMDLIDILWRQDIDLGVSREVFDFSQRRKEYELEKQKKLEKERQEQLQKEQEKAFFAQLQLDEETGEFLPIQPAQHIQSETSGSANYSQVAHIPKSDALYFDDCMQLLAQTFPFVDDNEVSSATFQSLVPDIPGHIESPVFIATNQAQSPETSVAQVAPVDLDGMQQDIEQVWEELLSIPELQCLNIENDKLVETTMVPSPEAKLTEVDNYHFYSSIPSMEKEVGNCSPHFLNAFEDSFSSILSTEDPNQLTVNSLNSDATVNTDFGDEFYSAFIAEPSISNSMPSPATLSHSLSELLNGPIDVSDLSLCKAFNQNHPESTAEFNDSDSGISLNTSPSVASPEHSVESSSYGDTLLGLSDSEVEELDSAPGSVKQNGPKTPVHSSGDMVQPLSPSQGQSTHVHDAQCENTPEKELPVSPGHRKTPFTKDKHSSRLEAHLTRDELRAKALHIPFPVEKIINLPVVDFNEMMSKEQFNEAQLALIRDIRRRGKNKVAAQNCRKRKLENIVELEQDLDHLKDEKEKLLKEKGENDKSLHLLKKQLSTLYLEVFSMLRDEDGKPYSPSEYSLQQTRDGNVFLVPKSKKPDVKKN

NCc1cccc(C2CCN(C(=O)c3ccc(C#Cc4ccccc4F)o3)CC2)c1
active: [2] 97.8 µM | [5] 24.7 µM | [9] 92.6 µM | [10] 64.9 µM | [15] 88.5 µM | [16] 92.9 µM | TIMP1, TIMP1 (gene 7076) 85.9 µM
inactive: all other assays above

O=C(O)c1ccccc1C(=O)OCc1ccccc1
active: [10] 28.6 µM
inactive: all other assays above

O=C(OCCCCCCOC(=O)c1ccccc1)c1ccccc1
inactive: all assays above

O=c1[nH]sc2ccccc12
inactive: all assays above

C[C@]12CC[C@@H]3c4ccc(O)cc4CC[C@H]3[C@@H]1CCC2=O
active: [9] 33.3 µM
not listed: [16]
inactive: all other assays above

OCCO
not listed: [16]
inactive: all other assays above

From PubChem BioAssay (EPA / NIEHS)
